From PubChem BioAssay (EPA / NIEHS) come the findings set out here.

The target of test [1] is Retinoic acid receptor RXR-alpha (Homo sapiens) (UniProt P19793). The experiment in a line: ATG_RXRa_TRANS: Attagene TRANS-FACTORIAL HepG2 Assay for human Retinoid X Receptor alpha (RXRa) (AID 2283012; active = hit-call score of the fitted dose curve at least 0.9, where 1 is the maximum). The essentials: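 HepG2 cells transiently transfected with GAL4-UAS reporter units and chimeric RXRa-Gal4 protein, treated 24 h. Reporter mRNA measured by RT-PCR, fluorescent labelling, HpaI digestion and capillary electrophoresis. Induction fitted against DMSO.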

Test [2] deals with human Thyroid Receptor alpha (THRa1), THRA (gene 7067) (UniProt P10827). The experiment in a line: ATG_THRa1_TRANS: Attagene TRANS-FACTORIAL HepG2 Assay for human Thyroid Receptor alpha (THRa1) (AID 2283014; active = hit-call score of the fitted dose curve at least 0.9, where 1 is the maximum). The essentials:
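First, HepG2 cells receive multiple GAL4-UAS reporter units and the chimeric receptor. They are then dosed for 24 h, after which RNA is reverse-transcribed, amplified, labelled, HpaI-cut and sized by capillary electrophoresis; gain relative to DMSO is scored.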

Read-out in test [3]: E-selectin (Homo sapiens) (UniProt P16581)
Put plainly: BSK_3C_Eselectin: BioMAP Diversity Plus: 3C Assay for Eselectin Biomarker Activity (AID 2283015).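 As to outcome: cell surface E-selectin protein quantified by ELISA 24 h after dosing.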 The following applies: primary human endothelial cells (HUVEC); actives raise or lower the signal. In a few lines: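 Human vascular endothelium from umbilical vein is exposed to test chemicals for 24 h. E-selectin levels are read by ELISA and compared with DMSO controls.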

Read-out in test [4]: Interleukin-1 alpha (IL1a), IL1A (gene 3552)
Put plainly: BSK_BE3C_IL1a: BioMAP Diversity Plus: BE3C Assay for Interleukin-1 alpha (IL1a) Biomarker Activity (AID 2283016). The following applies: primary human bronchial epithelial cells; actives raise or lower the signal. The essentials:
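Human primary bronchial epithelial cells, 24 h chemical exposure; IL-1a quantified by ELISA, fitted bidirectionally against DMSO. Cytotoxicity assessed in parallel by SRB total-protein staining at the time of measurement.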

Read-out in test [5]: Monocyte Chemoattractant Protein-1 (MCP1), CCL2 (gene 6347)
The experiment in a line: BSK_3C_MCP1: BioMAP Diversity Plus: 3C Assay for Monocyte Chemoattractant Protein-1 (MCP1) Biomarker Activity (AID 2283017). The following applies: primary human endothelial cells (HUVEC); actives raise or lower the signal. In a few lines:
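Endothelial cells from human umbilical vein are dosed with chemical, cultured 24 h, then assayed for MCP-1 by ELISA; both increases and decreases are modelled against DMSO controls.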

Read-out in test [6]: Monocyte Chemoattractant Protein-1 (MCP1), CCL2 (gene 6347)
Put plainly: BSK_4H_MCP1: BioMAP Diversity Plus: 4H Assay for Monocyte Chemoattractant Protein-1 (MCP1) Biomarker Activity (AID 2283018). The note with it: primary human endothelial cells (HUVEC); actives raise or lower the signal. In a few lines: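 Human umbilical vein endothelial cells (4H system) exposed to chemicals for 24 h in 96-well format. MCP-1 measured by ELISA; bidirectional fitting against DMSO, with SRB total-protein staining in parallel cultures for cytotoxicity.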

Read-out in test [7]: Human Leukocyte Antigen - DR isotype (HLADR), HLA-DRA (gene 3122)
Put plainly: BSK_3C_HLADR: BioMAP Diversity Plus: 3C Assay for Human Leukocyte Antigen - DR isotype (HLADR) Biomarker Activity (AID 2283019).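 As to outcome: ELISA of cell-surface HLA-DR on HUVEC 24 h after dosing.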 The note with it: primary human endothelial cells (HUVEC); actives raise or lower the signal. In a few lines:
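Endothelial cells from human umbilical vein are treated with test chemical; after 24 h, HLA-DR levels are measured by ELISA. Data are fitted in both directions using DMSO as the baseline.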

In test [8] the target is human RAR-related Orphan Receptor gamma (RORg), RORC (gene 6097) (UniProt P51449). Put plainly: ATG_RORg_TRANS: Attagene TRANS-FACTORIAL HepG2 Assay for human RAR-related Orphan Receptor gamma (RORg) (AID 2283011; active = hit-call score of the fitted dose curve at least 0.9, where 1 is the maximum). In a few lines: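 Activity is scored as increase in GAL4-UAS reporter mRNA over DMSO, detected by fluorescent RT-PCR and capillary electrophoresis in HepG2 cells transiently expressing a RORg-Gal4 chimera, 24 h after dosing.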

In test [9] the target is human Retinoid X Receptor beta (RXRb), RXRB (gene 6257) (UniProt P28702). The experiment in a line: ATG_RXRb_TRANS: Attagene TRANS-FACTORIAL HepG2 Assay for human Retinoid X Receptor beta (RXRb) (AID 2283013; active = hit-call score of the fitted dose curve at least 0.9, where 1 is the maximum). The essentials: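 HepG2 cells were transiently transfected with multiplexed GAL4-UAS reporters and a chimeric RXRb-Gal4 construct, then exposed for 24 h. Reporter mRNA was quantified by RT-PCR, FAM labeling, HpaI digestion and capillary electrophoresis; gain of signal was scored against DMSO.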

In general, AC50 refers to the concentration giving half of the maximal activity seen.

Where “and” joins values, the source holds several entries; their conditions need not be identical. Identical values can stand only once. Results filed as inconclusive are left out. Where a structure was tested more than once in an assay, its records may differ in their call. Calls of active or inactive are those of the source. The calls were made as follows, unless noted: active = hit-call score of the fitted dose curve at least 0.9, where 1 is the maximum; inactive = score below 0.9.

Chain of E-selectin (Homo sapiens) (P16581 whole entry, looked up): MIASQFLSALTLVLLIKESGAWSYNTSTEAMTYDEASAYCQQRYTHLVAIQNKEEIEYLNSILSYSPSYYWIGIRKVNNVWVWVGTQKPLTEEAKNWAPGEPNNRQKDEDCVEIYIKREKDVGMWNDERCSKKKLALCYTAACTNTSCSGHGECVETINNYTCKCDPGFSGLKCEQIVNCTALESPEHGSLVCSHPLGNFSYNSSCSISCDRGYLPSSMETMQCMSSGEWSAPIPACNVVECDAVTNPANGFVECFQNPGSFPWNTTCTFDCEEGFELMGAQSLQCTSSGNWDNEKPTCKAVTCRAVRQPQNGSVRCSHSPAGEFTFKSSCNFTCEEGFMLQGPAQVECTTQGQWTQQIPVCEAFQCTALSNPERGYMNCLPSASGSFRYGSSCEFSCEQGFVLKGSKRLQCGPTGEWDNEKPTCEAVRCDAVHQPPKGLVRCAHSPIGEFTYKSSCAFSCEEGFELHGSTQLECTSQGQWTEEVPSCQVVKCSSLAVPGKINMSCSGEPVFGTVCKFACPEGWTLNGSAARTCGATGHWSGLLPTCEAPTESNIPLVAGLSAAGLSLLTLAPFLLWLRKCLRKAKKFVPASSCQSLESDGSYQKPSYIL
Chain of Retinoic acid receptor RXR-alpha (Homo sapiens) (P19793 whole entry, looked up, the tested form may be a part): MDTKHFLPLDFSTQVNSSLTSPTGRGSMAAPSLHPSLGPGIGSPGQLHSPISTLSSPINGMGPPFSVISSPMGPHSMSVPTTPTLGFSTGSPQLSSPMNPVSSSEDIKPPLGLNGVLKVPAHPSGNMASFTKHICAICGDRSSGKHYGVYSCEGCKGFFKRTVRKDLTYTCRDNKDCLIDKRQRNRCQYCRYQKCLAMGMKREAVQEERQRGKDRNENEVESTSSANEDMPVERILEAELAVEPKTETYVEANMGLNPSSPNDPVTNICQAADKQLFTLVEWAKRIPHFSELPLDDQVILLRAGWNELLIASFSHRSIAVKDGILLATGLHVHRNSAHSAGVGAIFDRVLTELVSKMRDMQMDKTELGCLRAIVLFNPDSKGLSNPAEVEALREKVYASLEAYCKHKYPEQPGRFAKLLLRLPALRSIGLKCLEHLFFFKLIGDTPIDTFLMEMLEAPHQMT
Chain of human RAR-related Orphan Receptor gamma (RORg), RORC (gene 6097) (P51449 whole entry, looked up, the tested form may be a part): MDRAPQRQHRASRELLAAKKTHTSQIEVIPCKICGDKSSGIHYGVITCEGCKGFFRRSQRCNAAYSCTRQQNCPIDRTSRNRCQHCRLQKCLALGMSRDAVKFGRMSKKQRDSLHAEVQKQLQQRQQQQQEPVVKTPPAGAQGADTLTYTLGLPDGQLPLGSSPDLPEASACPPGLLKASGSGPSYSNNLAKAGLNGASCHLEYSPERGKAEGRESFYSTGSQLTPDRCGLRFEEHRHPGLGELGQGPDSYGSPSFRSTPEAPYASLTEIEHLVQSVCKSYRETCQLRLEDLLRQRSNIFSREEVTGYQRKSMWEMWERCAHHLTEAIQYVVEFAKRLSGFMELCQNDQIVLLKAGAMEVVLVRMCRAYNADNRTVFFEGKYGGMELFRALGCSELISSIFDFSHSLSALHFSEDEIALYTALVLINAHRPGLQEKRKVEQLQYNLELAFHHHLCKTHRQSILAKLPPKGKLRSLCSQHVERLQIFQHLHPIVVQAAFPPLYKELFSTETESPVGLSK
Chain of human Thyroid Receptor alpha (THRa1), THRA (gene 7067) (P10827 whole entry, looked up, the tested form may be a part): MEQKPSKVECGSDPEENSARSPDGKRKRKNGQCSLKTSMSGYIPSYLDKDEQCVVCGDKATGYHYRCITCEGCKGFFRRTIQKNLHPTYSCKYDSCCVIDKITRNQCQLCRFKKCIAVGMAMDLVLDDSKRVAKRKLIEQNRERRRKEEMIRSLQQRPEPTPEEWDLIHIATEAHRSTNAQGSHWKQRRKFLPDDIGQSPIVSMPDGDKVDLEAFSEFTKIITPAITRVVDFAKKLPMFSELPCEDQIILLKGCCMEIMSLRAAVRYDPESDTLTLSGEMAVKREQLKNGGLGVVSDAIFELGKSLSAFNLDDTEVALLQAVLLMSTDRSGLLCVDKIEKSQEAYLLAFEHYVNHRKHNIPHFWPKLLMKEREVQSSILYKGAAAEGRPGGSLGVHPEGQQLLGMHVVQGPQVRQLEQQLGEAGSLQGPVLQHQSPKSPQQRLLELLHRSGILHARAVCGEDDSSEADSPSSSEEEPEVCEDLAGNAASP
Chain of human Retinoid X Receptor beta (RXRb), RXRB (gene 6257) (P28702 whole entry, looked up, the tested form may be a part): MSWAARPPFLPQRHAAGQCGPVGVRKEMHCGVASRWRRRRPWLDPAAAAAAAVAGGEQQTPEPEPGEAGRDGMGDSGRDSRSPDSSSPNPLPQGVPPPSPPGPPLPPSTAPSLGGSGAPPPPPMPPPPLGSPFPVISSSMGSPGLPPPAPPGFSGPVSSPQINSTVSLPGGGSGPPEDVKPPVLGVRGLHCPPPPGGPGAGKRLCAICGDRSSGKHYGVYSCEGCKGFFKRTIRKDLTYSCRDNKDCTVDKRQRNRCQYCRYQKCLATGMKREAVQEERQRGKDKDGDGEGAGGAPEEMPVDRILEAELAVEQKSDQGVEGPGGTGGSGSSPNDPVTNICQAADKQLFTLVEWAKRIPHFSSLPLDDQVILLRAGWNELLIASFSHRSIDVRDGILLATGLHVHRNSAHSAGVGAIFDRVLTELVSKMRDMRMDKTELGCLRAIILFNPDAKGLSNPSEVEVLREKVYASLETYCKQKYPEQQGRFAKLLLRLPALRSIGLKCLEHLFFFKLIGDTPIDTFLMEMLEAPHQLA

`FC(F)(F)C(F)(F)CNCC(F)(F)C(F)(F)F`: the compound was classed as inactive in test [1], in test [2], in [3], in test [4], in test [5] and in test [6]. Besides, the result in [7] was inactive.
For the compound `CCCCCCOC(=O)c1ccccc1`, the compound was classed as inactive in [1] and in [2].
Consider `OCCCC(F)(F)C(F)(F)C(F)(F)C(F)(F)C(F)(F)C(F)(F)C(F)(F)F`, for which the AC50 in [1] is 42.3 µM (active); in test [3], 23.3 µM (active) and 48.9 µM (active); in test [4] it was 44.1 µM (active) and 47.9 µM (active); in [5], 30.8 µM (active) and 44.4 µM (active); in test [6], 45.7 µM (active) and 45.1 µM (active). The result in test [1] was inactive.
For `FC1CC(F)(F)C(F)(F)C1(F)F` (stereo unspecified), the result in [8], in test [2], in test [3], in test [4], in test [5] and in test [6] was inactive.
Consider `O=C(CC(=O)C(F)(F)C(F)(F)F)C(F)(F)F`, for which the call in [1], in [9], in test [2], in test [3], in test [4] and in [6] was inactive. In test [5], the AC50 is 30 µM (active) and 21.7 µM (active).
Take `CS(C)(=O)=O`: the compound was classed as inactive in test [1], in [3], in test [4], in [5], in test [6] and in test [7].
As to `FC(F)(F)C(F)(F)C(F)(F)N(C(F)(F)C(F)(F)C(F)(F)F)C(F)(F)C(F)(F)C(F)(F)F`, the compound was classed as inactive in test [9], in test [2], in [3], in test [4], in [5] and in test [6]. In addition, the outcome in test [7] was inactive.
For the compound `C=C(C)C(=O)OCCC(F)(F)C(F)(F)C(F)(F)C(F)(F)C(F)(C(F)(F)F)C(F)(F)F`, the compound was called inactive in [1], in test [3], in [4], in test [5], in test [6] and in test [7].
With `FC(F)(I)C(F)(F)C(F)(F)C(F)(F)I`, the call in [8] and in [6] was inactive. The concentration at half-maximal activity (AC50) in test [3] was 49 µM (active) and 50.6 µM (active) and 53.6 µM (active); in test [4] it was 47.5 µM (active) and 46 µM (active) and 45 µM (active); in test [5], 44.5 µM (active) and 49 µM (active) and 51.6 µM (active); in [6], 45.6 µM (active) and 19.3 µM (active); in test [7] it was 50.2 µM (active) and 46.5 µM (active) and 59 µM (active).
Consider `CO[Si](OC)(c1ccccc1)c1ccccc1`, for which the result in test [1] and in test [4] was inactive. The AC50 is 31 µM (active) in [3], 32 µM (active) in test [5], 0.148 µM (active) in [6] and 32.5 µM (active) in test [7].
Consider `c1ccc(B(c2ccccc2)c2ccccc2)cc1`, for which the result in test [1] and in test [2] was inactive. Also, the AC50 in test [9] is 100 µM (active).
On to `O[Si](c1ccccc1)(c1ccccc1)c1ccccc1`, for which the compound was classed as inactive in [1], in [9], in test [2] and in test [4]. For the same compound, the AC50 in test [3] was 6.83 µM (active); in [5] it was 37.6 µM (active); in test [6], 11.9 µM (active).
For `O=S(=O)(OCC(F)F)C(F)(F)F`, the compound was classed as inactive in [8], in [1], in test [3], in [4], in test [5] and in [6].
As to `O=C(Cl)C(F)(F)C(F)(F)C(F)(F)C(F)(F)C(F)(F)C(F)(F)C(F)(F)C(F)(F)F`, the result in [1], in [3], in [5] and in test [6] was inactive. In addition, the AC50 in test [4] was 46.4 µM (active) and 46.3 µM (active) and 55 µM (active); in [5], 49.7 µM (active); in test [6], 5.95 µM (active); in test [7] it was 49.4 µM (active) and 51.1 µM (active) and 52.5 µM (active).
Consider `FC(F)(Br)C(F)(F)C(F)(F)C(F)(F)C(F)(F)C(F)(F)Br`, for which the compound was classed as inactive in [1], in [3], in test [4], in [5] and in [6].
In the case of `CCCCOCCOCCOC(=O)CCCCC(=O)OCCOCCOCCCC`, the outcome in test [8], in test [9], in [2], in test [3], in test [4] and in test [5] was inactive. Moreover, the outcome in [6] was inactive.
Take `CN(C)Cc1ccccc1O`: the outcome in test [2] was inactive.
`O=S(=O)(OCCOC(F)(F)F)C(F)(F)F`: the compound was called inactive in test [1], in [3], in [4], in test [5] and in [6].
In the case of `CC(CCl)OP(=O)(OC(C)CCl)OC(C)CCl` (stereo unspecified), the result in [1], in test [9], in test [3], in test [4], in test [5] and in test [6] was inactive. Besides, in test [7], the outcome was inactive.
For `OCCCC(F)(F)C(F)(F)C(F)(F)F`, the compound was classed as inactive in [1], in [9], in test [3], in test [4], in test [5] and in [6]. Further, the result in test [7] was inactive.
As to `FC(F)(F)C(F)(F)C(F)(F)C(F)(F)C(F)(F)C(F)(F)C(F)(F)I`, the outcome in [8], in [3], in [4], in [5] and in [6] was inactive.
With `O=C(O)C=C(C(F)(F)F)C(F)(F)F`, the call in test [8], in [1], in test [2], in test [4], in test [5] and in [6] was inactive. Further, the AC50 in test [3] is 15.3 µM (active) and 5.95 µM (active).
In the case of `OCC(F)(F)C(F)(F)C(F)(F)C(F)(F)C(F)(F)C(F)(F)F`, the compound was classed as inactive in [8], in [2], in test [3], in test [4], in test [5] and in test [6]. In addition, the result in test [7] was inactive.
Consider `CC(C)=CCCC(C)CCOC(=O)C(C)C` (stereo unspecified), for which the compound was called inactive in [8], in [9] and in [2].
For the compound `COC(=O)C1CCC(C(=O)OC)CC1` (stereo unspecified), the compound was classed as inactive in test [1] and in [2].
For the compound `C=C(C)C(=O)OCC(F)(F)C(F)(F)C(F)(F)F`, the call in test [1], in test [3], in [4], in test [5] and in test [6] was inactive.
As to `C#C[C@]1(O)CC[C@H]2[C@@H]3CCc4cc(OC)ccc4[C@H]3CC[C@@]21C`, the compound was called inactive in test [1], in [2], in test [3], in test [5] and in [6]. Further, the concentration at half-maximal activity (AC50) in [4] is 998 nM (active).
